Source: ChEMBL document CHEMBL3988442, “University of Dundee, Small-Polar-MMV Screening Library” (2021)
The campaign covered roughly 48,000 compounds. About 13,000 (27%) showed an effect of 50% or more. This is one part of the list.

tested on: Wolbachia pipientis; experiment: Anti-Wolbachia Cell-Based Screen; format: functional; design: scale not given: in the data most compounds retested in dose-response had high values; details: 5 µM

Row | Structure (SMILES) | Percent Effect [%]
1 | COCC(=O)N1CCN(C)c2ncccc2C1 | 4.839
2 | C=C(C)COc1cccc(CNC(CC)c2ccnn2C)c1 (stereo unspecified) | -16.98
3 | COCCN1CCc2cc(C(=O)NC(C)C)c(NCC(C)C)nc2CC1.O=C(O)C(F)(F)F.O=C(O)C(F)(F)F | 1.817
4 | OC1(Cn2ccc3ncccc32)CCN(Cc2cccs2)CC1 | 107.1
5 | CCN(CC)C1CCN(C(=O)c2cc3cc(C)cc(C)c3nc2C)CC1.Cl | 152.2
6 | CC(C)(C)c1cc(NC(=O)CN2CCCC2Cn2cncn2)on1 (stereo unspecified) | 8.198
7 | C[C@]1(O)CN(Cc2cccc(C(=O)O)c2)CC[C@@H]1Oc1cccc(F)c1 | 113.2
8 | CCc1ccccc1OCCN(C)C(=O)CN1CCCC1 | -0.4334
9 | COc1cccc(N2CCN(C(=O)CO)CC2=O)c1 | 5.099
10 | CNC(=O)COC(=O)c1cccc(-n2ccc(C(F)(F)F)n2)c1 | -11.26
11 | COc1cc([C@@H]2N[C@H](c3nccs3)Cc3ccsc32)cc(OC)c1OC | 111.7
12 | CNS(=O)(=O)c1ccc(C(=O)N2CCCC2Cc2ccccc2)o1 (stereo unspecified) | 9.44
13 | CCC[C@@H]1CN(Cc2ccc(C(F)(F)F)nc2)C[C@H]1NS(C)(=O)=O | -0.637
14 | COc1ccc(OC)c(-n2cnnc2C)c1 | -0.7087
15 | Cl.O=C(NCC(F)F)c1cnc(C2CCCN2)cn1 (stereo unspecified) | 98.86
16 | CCn1c(CN2CCC(O)(C(=O)OC)CC2)nc2c(F)cccc21 | -8.235
17 | O=C(NC1CCCC1)c1nc2c(o1)CN(C(=O)CCO)C2 | 3.342
18 | CC(C)N(CC(=O)O)Cc1cccc(Br)c1.Cl | -4.939
19 | Cc1nc(CC(=O)N2CCCN(c3ccc(F)cc3)CC2)cs1 | 6.987
20 | CCOc1ccccc1C(=O)N1CC(=O)N(C2CCC2)CC(O)C1 (stereo unspecified) | 90.13
21 | CCN(Cc1ccc2c(c1)OCO2)S(=O)(=O)N(C)C(C)C | 112.9
22 | CCn1ncc2c1C(COC)CN(Cc1ccc(OC)cc1)C2 (stereo unspecified) | 12.18

Row | Structure (SMILES) | Percent Effect [%]
23 | CN1CCC(CNC(=O)c2ccc3cccc(Cl)c3n2)C1 (stereo unspecified) | 16.58
24 | CC(C)C(=O)N1CCCC(Cc2ncccn2)C1 (stereo unspecified) | 110.8
25 | CC(NC(=O)NCCCO)c1ccc2c(c1)OCCO2 (stereo unspecified) | 6.207
26 | CC1CCN(c2ccnc3ccc(Br)cc23)CC1 | -3.339
27 | CN1CCCC1CCn1ccnc1-c1nc2ccccc2[nH]1 (stereo unspecified) | 1.274
28 | Cn1cc(CN2CCn3cc(CNC(=O)C4CCC4)nc3C2)cn1.O=C(O)C(F)(F)F | 18.03
29 | CN(C)C(C(=O)NCC1(O)CCCCC1)c1cccc(F)c1 (stereo unspecified) | 11.81
30 | Cc1nn(C)c(C)c1CN(C)S(=O)(=O)c1c(C)n[nH]c1C | 32.27
31 | CC(c1nnc(-c2ccccc2)o1)N1CCC(Nc2ccccc2)CC1 (stereo unspecified) | 109.3
32 | CCOCc1nnc(NCc2cccc(C)c2)o1 | -20.23
33 | O=C(NCC(O)c1cccc(O)c1)C1CCN(C2CCCCC2)CC1 (stereo unspecified) | -14.15
34 | CNc1cccc(C2CCCN(C(=O)c3ccn(C)n3)C2)n1 (stereo unspecified) | 117.7
35 | CC(C(=O)NC1(C#N)CCCCC1)N1CCc2c(ncn2C)C1 (stereo unspecified) | -1.256
36 | Cc1cc(C)n(Cc2cc(C(=O)N[C@H]3CCCCNC3=O)n[nH]2)n1 | 1.384
37 | Cc1cc(C)n(CC2CN(Cc3nc(C)c(C)o3)CCO2)n1 (stereo unspecified) | 127.2
38 | Cc1nc(C)n(CC2CN(S(C)(=O)=O)Cc3nccn3C2)n1 (stereo unspecified) | 2.83
39 | COCC1CN(c2ccc(Cl)cc2C#N)CCO1 (stereo unspecified) | -47.15
40 | Cc1cccc(CN2CCC3(CC2)COC(COCC2CC2)C3)n1 (stereo unspecified) | 102.1
41 | CC(=O)N1CCO[C@H]2[C@H](OCCCn3cccn3)CC[C@@H]21.O=C(O)C(F)(F)F | 121.4
42 | CC(C)C(NC(=O)c1ccc(Cl)cc1Cl)C(=O)Nc1ccn(C)n1 (stereo unspecified) | -7.418
43 | CC(C)N(CC(=O)Nc1cccc(C(=O)N(C)C)c1)C1CC1 | 5.845
44 | Cc1cncc(C(=O)N2C[C@@H](C(=O)O)[C@H](C(C)C)C2)c1 | 102.6

Row | Structure (SMILES) | Percent Effect [%]
45 | COc1ccc(CCNC(=O)N2CCCC(c3nncn3C)C2)cc1 (stereo unspecified) | 95.68
46 | CCS(=O)(=O)c1ncc(CN2CCCC2)n1CCc1ccccc1 | 1.853
47 | CN1CCC(N(Cc2ccccc2F)C(=O)NCc2ccncc2)CC1 | 10.43
48 | O=C(C[S+]([O-])Cc1c(Cl)cccc1Cl)N1CCc2sccc2C1 (stereo unspecified) | -11.53
49 | C[C@@H]1CN(CCCOc2ccc(F)cc2)CC[C@@]1(O)C1CCOCC1 | 97.34
50 | Cc1cc(N2CCCN(C(=O)Cc3cccnc3)CC2)ccn1 | -24.68
51 | COCCSc1ccc(-n2ccnc2)nn1 | 19.88
52 | Cc1cc(F)ccc1-c1ccccc1CC1CNCCNC1=O.Cl (stereo unspecified) | 140
53 | c1ccc(C2CCCN2Cc2nnnn2C2CC2)cc1 (stereo unspecified) | -9.931
54 | CC(C)CC(NC(=O)CN(C)C(=O)c1ccco1)c1cccs1 (stereo unspecified) | 25.03
55 | Cc1cc(CN(C)C(=O)CN2CC3(CCNCC3)OC2=O)no1 | -10.43
56 | C/C=C(\C)CN1C[C@H](NC(=O)c2cnc(O)cn2)C[C@H]1C(=O)NCC | -10.14
57 | COC(=O)N1CCC(NC(=O)N2CCCC2c2ccsc2)CC1 (stereo unspecified) | 22.17
58 | O=C(O)C(F)(F)F.O=C(O)c1c(NC2CCC2)ncc2c1CCN(C1CCOC1)C2 (stereo unspecified) | -12.61
59 | CN(C)C(=O)[C@H]1C[C@H]2OCC[C@H]2N(Cc2ccc3c(c2)OCO3)C1.O=C(O)C(F)(F)F | 0.2139
60 | COc1cccc(OC)c1CN1CCC2(CC(Nc3ccncn3)C2)C1 (stereo unspecified) | 4.398
61 | CCn1cc2c(n1)C(COC)CN(Cc1ccccn1)C2 (stereo unspecified) | -2.413
62 | CCc1cc(=O)[nH]c(-c2ccc(NCCc3ccc(O)cc3)nc2)n1 | -8.547
63 | CC(C)N1CCCC2(CCN(C(=O)COCC(F)(F)C(F)F)C2)C1=O (stereo unspecified) | -9.489
64 | COC(=O)c1sccc1S(=O)(=O)N1CCc2c(ncnc2N(C)C)C1 | -35.5
65 | COC(=O)c1sccc1CN1CCN(C(=O)c2ccc(C)o2)CC1 | -11.02
66 | COCCOc1ccc(NC(=O)C2CCCN(C(N)=O)C2)cn1 (stereo unspecified) | -6.192
